Our source for the parasite growth values is the supplement of paper PMC4894684.

Each structure is given as a SMILES string. Counter-ions that a name gives are not always drawn. ± gives the standard deviation of the averaged measurements. Bounds are passed on as bounds.

The subject of this test is Toxoplasma gondii RH (in HFF). Briefly: parasite growth relative to the screen mean (all compounds = 100%); higher = less inhibition of parasite growth. The conditions noted are these: 5 µM; 72 h; oxygen 21 %. The method, boiled down:
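Confluent human foreskin fibroblasts in 96-well plates received library compounds by pin transfer at 5 µM final, taken from 10 mM DMSO stocks. Within 2 h the cells were infected with RH β-Gal–GFP Toxoplasma at MOI 1:5 and cultured 72 h at 21% O2. A CPRG β-Gal assay read against in-plate standard curves gave parasite number, and growth is stated relative to the screen mean, where all compounds = 100%, averaged across two screens.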
Take `O=C(O)c1c(Sc2ccccc2)c2cc(Cl)ccc2n1Cc1ccc(Cl)cc1`: the parasite growth amounted to 88.5 ± 6.7%.
On to `N[C@H]1CCN(O)C1=O`, for which the parasite growth stood at 94.9 ± 34%.
The molecule `Cc1ccc(C(=O)Nc2ccc(S(=O)(=O)O)c3cc(S(=O)(=O)O)cc(S(=O)(=O)O)c23)cc1NC(=O)c1cccc(NC(=O)Nc2cccc(C(=O)Nc3cc(C(=O)Nc4ccc(S(=O)(=O)O)c5cc(S(=O)(=O)O)cc(S(=O)(=O)O)c45)ccc3C)c2)c1` [Suramin hexasodium salt] returned a parasite growth of 90 ± 22%.
Consider `CC[C@@H]1Cn2c(c3nc(-c4ccccc4)nc-3n(C)c2=O)N1`, for which the parasite growth was determined as 96.8 ± 13%.
The molecule `COc1cc(SC)ccc1C(=O)N1CCC(Cc2ccccc2)CC1` came in with a parasite growth of 112 ± 5.8%.
In turn, `NC(=O)Nc1sc(-c2ccc(F)cc2)cc1C(N)=O` registered a parasite growth of 77.1 ± 11%.
The molecule `CC(C)C1C2CCC(C2)C1N` (centres undefined) returned a parasite growth of 118 ± 6.6%.
In the case of `C[C@@H]1CN(CCCn2c3ccccc3c3ccccc32)C[C@H](C)N1` [Rimcazole dihydrochloride] it was 31.8 ± 4.5%.
In the case of `O=C1Nc2ccc(I)cc2/C1=C/c1cc(Br)c(O)c(Br)c1` it was 114 ± 18%.
Turning to `CNS(=O)(=O)Cc1ccc2[nH]cc(CCN(C)C)c2c1` [Sumatriptan succinate], the parasite growth came to 76.2 ± 11%.
In the case of `COc1ccccc1N1CCN(CCN2C(=O)CC3(CCCC3)CC2=O)CC1` [BMY 7378 dihydrochloride] it was 81.06 ± 0.29%; in that of `CSc1nc(NC2CCCC2)c([N+](=O)[O-])c(NC2CCCC2)n1`, 35.6 ± 32%.
`C=C1C(=O)O[C@@H]2/C=C(\C)CC/C=C(\C)CC[C@@H]12` [Costunolide] gave a parasite growth of 30.7 ± 25%.
In the case of `CN(C)C(=O)C(CCN1CCC(O)(c2ccc(Cl)cc2)CC1)(c1ccccc1)c1ccccc1` [Loperamide hydrochloride] it was 20.6 ± 19%; in that of `C1CCC2(CC1)CCNCC2` [4,4-Pentamethylenepiperidine hydrochloride], 107 ± 22%; in that of `Nc1c2c(nc3ccccc13)CCCC2` [Tacrine hydrochloride], 130 ± 27%.
Molecule `C[C@@H](CN1CCC(Cc2ccccc2)CC1)[C@@H](O)c1ccc(O)cc1` [Ro 25-6981 maleate] showed a parasite growth of 121 ± 23%.
In the case of `COc1ccc(Nc2nccc(NCCO)n2)cc1` [Cardiogenol C hydrochloride] it was 122 ± 4.2%; in that of `CC(C)(Oc1ccc(Cl)cc1)C(=O)O` [Clofibric acid], 127 ± 43%.
On to `O=S(=O)(NCCNC/C=C/c1ccc(Br)cc1)c1cccc2cnccc12` [H 89 dihydrochloride], for which the parasite growth stood at 26.2 ± 27%.
In turn, `CCN(CC)CCCCNc1ncc2cc(-c3c(Cl)cccc3Cl)c(NC(=O)NC(C)(C)C)nc2n1` returned a parasite growth below 0%.
`Oc1nc(-c2ccc(C(F)(F)F)cc2)nc2c1CSCC2`: the parasite growth is 136 ± 21%.
Take `CCC1(c2ccccc2)C(=O)NCNC1=O` [Primidone]: the parasite growth turned out to be 113 ± 18%.
`Cc1c(NC(=O)N2CCOCC2)ccc2c1c1ccccc1n2C(C)C` displayed a parasite growth of 144 ± 4.9%.
The result for `Cc1cc(I)ccc1Nc1c(C(=O)NOCC2CC2)cc(F)c(F)c1F` reads 107 ± 21%; that for `CNCC[C@@H](Oc1ccccc1C)c1ccccc1` [Tomoxetine hydrochloride], 85.9 ± 8.6%.
On to `Nc1nc2ccc(OC(F)(F)F)cc2s1` [Riluzole hydrochloride], for which the parasite growth was found to be 88.1 ± 11%.
The result for `COC(=O)C1=C(C)NC(C)=C(C(=O)OC(C)C)C1c1cccc2nonc12` (centres undefined) [Isradipine] reads 43.3 ± 5.6%; that for `COc1cc2nc(N3CCN(C(=O)c4ccco4)CC3)nc(N)c2cc1OC` [Prazosin hydrochloride], 73.4 ± 17%; that for `O=[N+]([O-])c1cccc2c(Br)[nH]nc12` [3-Bromo-7-nitroindazole], 123 ± 5.8%.
The result for `O=C(O)c1ccc2cc(-c3ccc(O)c(C45CC6CC(CC(C6)C4)C5)c3)ccc2c1` reads 181 ± 36%; that for `COCCOC(=O)C1=C(C)NC(C)=C(C(=O)OC(C)C)C1c1cccc([N+](=O)[O-])c1` (centres undefined) [Nimodipine], 117 ± 13%.
The result for `Cc1ccccc1N1CCN(S(=O)(=O)C[C@]23CC[C@H](C[C@@H]2NC(=O)[C@@H](N)CCS(C)(=O)=O)C3(C)C)CC1` [L-368,899 hydrochloride] reads 161 ± 16%; that for `c1ccc2sc(N3CCN(Cc4ccc5c(c4)OCO5)CC3)nc2c1` [2-[1-(4-Piperonyl)piperazinyl]benzothiazole], 113 ± 20%.
Molecule `O=C(O)c1ccc(-c2ccc3cc(O)c(C45CC6CC(CC(C6)C4)C5)cc3c2)cc1` had a parasite growth of 146 ± 18%.
For `O=c1cc(N2CCNCC2)oc2c(-c3ccccc3)cccc12`, the parasite growth stood at 150 ± 30%.
Consider `CN[C@H]1CC[C@@H](c2ccc(Cl)c(Cl)c2)c2ccccc21` [Sertraline hydrochloride], for which the parasite growth is 29.3 ± 4.4%.
In the case of `COC(=O)[C@@H]1CC2=CC(=O)CC[C@]2(C)[C@@]23O[C@@H]2C[C@@]2(C)[C@@H](CC[C@@]24CCC(=O)O4)[C@H]13` [Eplerenone] it was 132 ± 22%; in that of `Cc1cc(C)c(/C=C2\C(=O)Nc3ccccc32)[nH]1`, 198 ± 12%.
